Results published in PubChem BioAssay (NCATS).
Records with an inconclusive call do not appear. Entries that show only a call come without a potency. Activity calls are given as the source filed them. Calls follow the shape of the dose curve; as a rule, active = well fitted activation curve with a large enough effect; inconclusive = small, poorly fitted or top-dose-only effect, or another doubt; inactive = no such curve, though single readings can be large or run the other way.

The molecules below were run against Rap guanine nucleotide exchange factor 3 (Homo sapiens) (UniProt O95398) (assay: Counterscreen qHTS for agonist of cAMP-regulated guanine nucleotide exchange factor 3 (EPAC1) (AID 1645889; also: nearly all actives have a fitted effect of over 40% in size)). Conditions: EPAC1 Rap1B-BODIPY-GDP exchange, fluorescence; series mostly up to 154 µM.
Summary of the method: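 Rap1B–BODIPY-GDP (250 nM) with 50 uM GDP; compounds pin-transferred to 9.74 nM–152 uM final (activator) or from 7.32 nM upwards (inhibitor). Fluorescence Ex/Em 480/540 nm read at 5 and 30 min, then after adding cAMP or buffer, at room temperature.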
With `CCOc1cc(/C=C2\SC(=S)N(NS(=O)(=O)c3ccc(C)cc3)C2=O)ccc1O` the Potency was “inactive”. With `NS(=O)(=O)c1ccc(N=Nc2c[nH]c(=O)c(O)c2)cc1` the Potency was “inactive”. `Cc1[nH]n(-c2ncc(-c3ccccc3)s2)c(=O)c1C(c1ccc(Br)cc1)C(C#N)C#N` (centres undefined) was tested, and the activation was 8.62% [at 30.8 µM] (inactive). In the case of `COC(=O)c1cc(Br)c(=O)n(Cc2ccc3c(c2)OCO3)c1`, the activation is reported as 2.16% [at 30.8 µM] (inactive). For `CCN(CC)c1nc2ccccc2n(Cc2cccc(OC)c2)c1=O`, the Potency was “inactive”. For `Cc1cccn2cc(CCNC(=O)c3ccco3)nc12`, the activation was 19.7% [at 30.8 µM] (inactive). With `COCCCn1c(=N)c(C(=O)NCc2cccnc2)cc2c(=O)n3cccc(C)c3nc21` the Potency was “inactive”. In the case of `O=C(Nc1nc2ccc(Cl)cc2s1)C1CCCO1` (centres undefined), the activation is reported as 15.7% [at 30.8 µM] (inactive). In the case of `O=C(COc1ccccc1[N+](=O)[O-])Nc1cccc(C(=O)Nc2ccccc2C(=O)O)c1`, the Potency is reported as “inactive”. `CC[C@]12c3[nH]c4cc(-c5ccco5)ccc4c3CCN1C(=O)[C@@H](CC(=O)NCCCOC)C[C@@H]2C(=O)N1CCN(C(=O)C2CC2)CC1` was tested, and the activation was -1.13% [at 30.8 µM] (inactive). For `O=C(/C=C/c1ccc(O)c(O)c1)O[C@@H]1C[C@](O)(C(=O)O)C[C@@H](O)[C@H]1O`, the activation was -1.95% [at 30.8 µM] (inactive). For `Cc1ccc(SCc2nnc(N)s2)cc1`, the activation was 7.74% [at 30.8 µM] (inactive). With `O=C(NCCc1ccccc1)c1ccc2c(=O)[nH]c3c(C(=O)NCC4CCCO4)sc(=S)n3c2c1` (centres undefined) the Potency was “inactive”. In the case of `O=C(Nc1ccccc1C(=O)O)c1cccc(S(=O)(=O)Nc2ccc(Br)cc2)c1`, the Potency is reported as “inactive”. For `O=C(CSc1nccn1C1CCCC1)Nc1cc(C(F)(F)F)ccc1Cl`, the Potency was “inactive”. For `NC(=O)c1ccsc1NC(=O)CS(=O)(=O)c1ccc(F)cc1`, the Potency was “inactive”. For `O=C(O)c1ccc(/C=N/NC(=O)c2ccc(CN3c4cccc5cccc(c45)S3(=O)=O)cc2)cc1`, the activation was 13.7% [at 30.8 µM] (inactive). With `COc1ccc(NC(=O)CCCSc2nc(-c3ccco3)cc(C(F)(F)F)n2)cc1` the Potency was “inactive”. With `Cc1ccc(C(=O)/C=C/c2cc(Br)cc(Br)c2O)o1` the Potency was “inactive”. `Cc1ccc(/C(O)=C2/C(=O)C(=O)OC2c2ccc(Cl)cc2)cc1` (centres undefined) was tested, and the activation was 5.06% [at 30.8 µM] (inactive). `COc1cccc(OC)c1C(=O)NC(=S)NNC(=O)[C@H]1C[C@@H]1c1ccccc1` was tested, and the Potency was “inactive”. With `CC(NC(=O)Nc1ccc(O)cc1)(C(F)(F)F)C(F)(F)F` the activation was 3.78% [at 30.8 µM] (inactive). In the case of `O=C(O)CC1Sc2nc3ccccc3n2C1=O` (centres undefined), the activation is reported as 12.5% [at 30.8 µM] (inactive). With `CCCc1nc2ccccc2c(=O)n1/N=C/c1ccc(O)c(O)c1` the Potency was “inactive”.
